# Hits are enriched below; roughly 8.7% of the tested compounds scored in any of these assays.
# JMJD2A Tudor inh = blocks the human JMJD2A Tudor domain | O75164 | AlphaScreen JMJD2A-Tudor / H3K4me3 peptide binding | Potency, µM (highest dose often 114 µM), actives largely listed as inhibitors | hit rate 4.4% among 390,000; further: nearly all actives have a fitted effect of over 50% in size
# BAZ2B inh = inhibitors of human BAZ2B bromodomain | hit rate 4.4% among 360,000 | AlphaScreen BAZ2B-H3K14Ac peptide displacement | Potency, µM (series often up to 114 µM), actives largely listed as inhibitors | Q9UIF8; further: nearly all actives have a fitted effect of over 60% in size
#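 In this displacement format the biotinylated H3(5-23) peptide acetylated at Lys14 serves as ligand at 50 nM, with BAZ2B at 50 nM in PBS pH 7.4 containing 0.01% Tween-20. Donor and acceptor beads are 10 ug/mL final.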
# Sfp PPTase inh = Sfp phosphopantetheinyl transferase inhibition; Q9F4F7; Biochemical Sfp PPTase activity, qHTS; Potency, µM, usual class: inhibitors; hit rate 3.5% among 310,000; AID 1490;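 further: the enzyme is Sfp with the accession as filed and its product quenches rhodamine fluorescence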
#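 Sfp 15 nM + cpd, 15 min RT; start w/ rhodamine-CoA 5 uM, BHQ-2-YbbR 12.5 uM (final); 50 mM Hepes pH 7.6, 10 mM MgCl2, 0.01% NP-40, 0.01% BSA; read 525/598 nm at 0 and 30 min.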
# ALOX12 inh = inhibitors of human 12S-lipoxygenase ALOX12 | P18054 | hit rate 1.1% among 580,000 | purified 12hLO, xylenol orange hydroperoxide absorbance | Potency, µM (series often up to 108 µM), usual class: inhibitors
# Target sequence (P18054 whole entry, looked up): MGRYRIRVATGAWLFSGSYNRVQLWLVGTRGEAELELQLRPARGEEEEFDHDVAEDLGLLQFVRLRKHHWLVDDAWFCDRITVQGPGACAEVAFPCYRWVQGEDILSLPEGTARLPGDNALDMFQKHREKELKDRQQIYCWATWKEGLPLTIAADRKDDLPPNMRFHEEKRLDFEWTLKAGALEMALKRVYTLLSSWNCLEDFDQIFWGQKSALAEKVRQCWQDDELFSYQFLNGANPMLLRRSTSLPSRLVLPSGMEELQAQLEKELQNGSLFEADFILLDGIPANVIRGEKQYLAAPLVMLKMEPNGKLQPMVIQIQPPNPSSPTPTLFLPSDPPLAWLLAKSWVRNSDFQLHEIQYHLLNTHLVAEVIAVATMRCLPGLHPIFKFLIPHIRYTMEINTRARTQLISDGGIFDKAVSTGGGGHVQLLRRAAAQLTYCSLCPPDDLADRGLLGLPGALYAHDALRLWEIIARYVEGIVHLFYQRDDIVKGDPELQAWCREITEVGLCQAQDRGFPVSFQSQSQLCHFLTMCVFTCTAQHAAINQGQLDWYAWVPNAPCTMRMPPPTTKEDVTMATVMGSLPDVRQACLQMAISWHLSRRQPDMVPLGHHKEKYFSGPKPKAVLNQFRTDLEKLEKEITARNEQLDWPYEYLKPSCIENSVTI
#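 Purified human 12hLO at 150 nM in 25 mM Hepes, 0.01% Triton X-100, pH 7.0, preincubated 15 min at room temperature with compound. Reaction started with 40 uM arachidonic acid, 30 min at room temperature. Hydroperoxide measured by Fe-xylenol orange, 573/405 nm absorbance ratio.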
# HP1b binding inh = blocks HP1-beta chromodomain binding to methylated histone tails; Potency, µM (doses to about 114 µM), most hits filed as inhibitors; AlphaScreen HP1-beta / biotin-H3K9me3 peptide binding; hit rate 0.56% among 390,000; further: nearly all actives have a fitted effect of over 70% in size
#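 AlphaScreen: HP1-beta (50 nM) preformed 30 min with biotin-H3(1-18)K9me3 peptide (50 nM) in PBS pH 7.4, 0.01% Tween-20. Compound added for 30 min at RT, then streptavidin donor/nickel chelate acceptor beads (10 ug/mL) for 30 min.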
# G9a inh = G9a (human) methyltransferase inhibition | AID 504332 | hit rate 8.8% among 350,000 | G9a H3K9 monomethylation, AlphaScreen, 2 h | Q96KQ7 | Potency, µM (titrated, usually from 102 µM), actives largely listed as inhibitors; further: nearly all actives have a fitted effect of over 75% in size
#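 Methyltransferase reactions run at room temperature for 2 h (20 nM enzyme, 500 nM biotin-H3K9 peptide, 20 uM SAM) after a 15 min compound preincubation; product detected by AlphaScreen beads and anti-H3K9me1 antibody.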
# A number is an active result; i = inactive; ? = inconclusive; nt = not tested or not shown; [ ] = another dose, or the depositor's remark. The call rests on the fitted dose curve; in most records, active means well fitted curve in the direction sought with a large enough effect; inconclusive means small, poorly fitted or top-dose-only effect, or another doubt; inactive means no such curve, though single readings can be large; an effect the other way counts as inactive or inconclusive.
SMILES,JMJD2A Tudor inh,BAZ2B inh,Sfp PPTase inh,ALOX12 inh,HP1b binding inh,G9a inh
COCCn1ccnc1C1CCN(C(=O)c2ccc3n[nH]nc3c2)CC1,nt,nt,nt,i,nt,nt
O=C1C=CC(=O)N1c1ccc(O)cc1,39.8µM,i,12.6µM,i,?,1µM
CSc1oc(-c2ccco2)nc1S(=O)(=O)c1ccc(Br)cc1,i,i,i,i,i,39.8µM
CCn1c(CSc2nc3ccccc3s2)nnc1SCC(=O)c1ccc(Cl)cc1,?,i,i,i,i,?
CSc1ccc(S(=O)(=O)NCC(=O)OC(C)C(=O)NCc2ccccc2)cc1[N+](=O)[O-] (stereo not drawn),i,i,nt,?,i,i
CN1C(=O)/C(=C2\SC(N3CCCCCC3)=NC2=O)c2ccccc21,40µM,?,i,i,?,40µM
Nc1nccnc1C(=O)NCc1cccc(C(F)(F)F)c1,nt,nt,nt,i,nt,nt
COc1cc(/C=C2\SC(=O)NC2=O)ccc1Oc1ccc([N+](=O)[O-])cn1,i,i,79µM,i,i,i[12.7 µM]
O=C(O)c1ccc2c(c1)C(=O)N([C@H](Cc1ccc(O)c(O)c1)C(=O)O)C2=O,89µM,?,79µM,nt,nt,2µM
COc1ccc(C(=O)NC(C(=O)N2CCCC2)C2CCN(C(=O)c3ccc(Cl)cc3)CC2)cc1 (stereo not drawn),nt,nt,nt,i,nt,nt
Cc1ccsc1CN(C)Cc1c(C)n(C)n(-c2ccccc2)c1=O,nt,nt,nt,i,nt,nt
Cc1cccc(C)c1OCC(O)CN1CCN(c2ccccn2)CC1 (stereo not drawn),i,nt,i,i,i,?
O=C1CCCN1CC(=O)N1CCCC(c2nc3ccccc3o2)C1 (stereo not drawn),nt,nt,nt,i,nt,nt
O=C(Nc1nc2ccsc2c(=O)s1)c1ccco1,35µM,?,?,i,?,40µM
O=C(c1ccc(Cl)cc1)N1CCN(c2cc(-c3ccc(F)cc3)[nH]n2)CC1,nt,nt,nt,i,nt,nt
CNC(=O)[C@@]1(C)C=C[C@@H](Cc2ccccc2)N1C(=O)OC,i,i,i,i,i,79.4µM
COc1ccc(NC(=O)C2CN(S(=O)(=O)C3CC3)CC23CCCCC3)c(OC)c1 (stereo not drawn),nt,nt,nt,i,nt,nt
CCN1CCN(c2ccc(C(=O)NCCCc3ccc(OC)cc3)cn2)CC1,nt,nt,nt,i,nt,nt
O=C1Nc2ccccc2C1=Nc1ccc(F)cc1,i,i,i,nt,?,i
CC(=O)c1ccc(-c2ccc(C(=O)NC3CC(C)(C)NC(C)(C)C3)o2)cc1,i,i,nt,i,i,39.8µM
C=CCN(CC=C)Cc1nnc2cc(-c3nc(-c4ccccc4)no3)ccn12,nt,nt,nt,i,nt,nt
O=S(=O)(c1ccc(F)cc1)N(Cc1nc(-c2ccccc2)no1)c1ccccc1,nt,nt,nt,i,nt,nt
CCNC(=O)N(C1CC1)C1CCOC2(CCN(C(=O)c3n[nH]c4ccccc34)CC2)C1 (stereo not drawn),nt,nt,nt,i,nt,nt
CC(C)N1C(=O)S/C(=C/c2cn(CC#N)c3ccccc23)C1=O,nt,nt,nt,4.5µM,nt,nt
COc1ccc(S(=O)(=O)N2CCC(n3cnnc3C3CC3)CC2)cc1Cl,nt,nt,nt,i,nt,nt
SMILES,JMJD2A Tudor inh,BAZ2B inh,Sfp PPTase inh,ALOX12 inh,HP1b binding inh,G9a inh
CC1(C)Cc2ccccc2C(CSc2ccccc2C(=O)O)=N1,56µM,50µM,i,i,i,nt
O=C1CCCC2=C1C(c1ccccc1)C1C(=O)c3ccccc3C1=N2 (stereo not drawn),?,?,?,i,?,?
CCS(=O)(=O)c1ncc(Cl)c(C(=O)Nc2ccccc2)n1,i,i,nt,i,i,?
CCOc1cc(/C=C2/SC(=S)NC2=O)ccc1OC(=O)c1ccco1,?,39.8µM,39.8µM,?,?,12.6µM
O=C(c1c[nH]c2ccccc12)N1CCC(Cc2nncn2CC2CC2)C1 (stereo not drawn),nt,nt,nt,i,nt,nt
COc1cc2c(cc1OC)CN(C(=O)CSc1nnc3scc(-c4ccccc4)n13)CC2,i,i,70.8µM,i,i,14.1µM
CC1CC1C(=O)Nc1nc(-c2ccccn2)cs1 (stereo not drawn),56µM,?,25µM,?,?,8.9µM
O=C(O)C(c1c[nH]c2cc(Br)ccc12)N1CCCN(c2ccc(C(F)(F)F)cn2)CC1 (stereo not drawn),nt,nt,nt,25µM,nt,nt
O=C(NNc1ccccc1F)c1cccs1,i,nt,nt,nt,i,nt
CC(C)CC(=O)N1CCN(Cc2ccc(Cl)cc2)CC1,10µM,?,i,?,?,nt
Cc1cccc(C)c1NC(=O)CSc1nnc(-c2ccncc2)n1Cc1ccco1,i,i,i,i,i,i

# Assay outcomes (PubChem BioAssay)
